Among all 360,000 compounds or so, about 11,000 (3.1%) were called active. Where a call stands in place of a potency, no number is given. Another 4% or so got no clear call; they are omitted. Calls come from the whole dose curve; as a rule, active = well fitted inhibition curve with a large enough effect; inconclusive = small, poorly fitted or top-dose-only effect; inactive = no such curve, though single readings can be large or run the other way. The sample as a whole holds a higher share of actives than the screen did.
Potency is the fitted concentration of half-maximal effect.

The target in this assay is Schistosoma mansoni thioredoxin glutathione reductase (TGR) (UniProt Q962Y6). Nature of the assay: qHTS Assay for the Inhibitors of Schistosoma Mansoni Peroxiredoxins. Note: nearly all actives have a fitted effect of over 60% in size. To be noted: purified TGR, DTNB reduction, TNB absorbance 405 nm; series mostly up to 114 µM. A digest of the protocol:
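First, TGR (20 nM dispensed) and NADPH were mixed with compound. Second, a 15 min room-temperature incubation followed. Third, further NADPH and then DTNB were added to start the reaction. Finally, TNB absorbance was monitored kinetically.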
For orientation: In qHTS, concentration-response curves come from the screen itself.
As for `O=C1CC(Sc2ncn[nH]2)C(=O)N1c1ccccc1` (stereo not given), the Potency is 0.501 µM (active).

Turning to `COc1ccc(NC(=O)N2CCCn3nc(C)cc32)cc1OC`, the Potency entry was “inactive”.

With `Cc1ccc(S(=O)(=O)N2CCC(C(=O)OCC(=O)N3CC(=O)Nc4ccccc43)CC2)cc1`, the Potency result was “inactive”.

Regarding `COc1cccc(N2C(=O)CN(Cc3ccccc3)C2=S)c1`, the Potency entry was “inactive”.

Take `Cc1ccc(/C=C(\C#N)C(=O)Nc2cc(C)ccc2C)cc1`: the Potency result is “inactive”.

In the case of `CCOc1ccc(C(=O)CCC(=O)Nc2ccncc2)cc1`, the Potency result was “inactive”.

As to `Cc1cc(NS(=O)(=O)c2ccc3oc(=O)c4ncn(C)c4c3c2)ccc1Br`, the Potency result is “inactive”.

As to `CC(C)CN(CC(C)C)C(=O)CN1c2cccc3cccc(c23)S1(=O)=O`, the Potency entry was “inactive”.

With `C=CCn1c(SCC(=O)NCc2ccccc2)nnc1-c1cc(Br)ccc1O`, the Potency entry was “inactive”.

On to `Cn1c(=O)c(Sc2ccc(Cl)cc2)c(O)c2ccccc21`, for which the Potency result was “inactive”.

In the case of `CCOC(=O)c1ccc(NC(=O)C2CCN(S(=O)(=O)c3ccc4c(c3)CCCC(=O)N4)CC2)cc1`, the Potency entry is “inactive”.

Take `O=C(CCl)Nc1cccc(CP(=O)(c2ccccc2)c2ccccc2)c1`: the Potency was 11.2 µM (active).

For the molecule `CCOc1ccc(CN2CCN(Cc3c[nH]c4ccccc34)CC2)cc1`, the Potency result is “inactive”.

For `CCOC(=O)c1c(C)n(S(=O)(=O)c2ccc(C)cc2C)c2ccc(NS(=O)(=O)c3ccc(C)cc3C)cc12`, the Potency result is “inactive”.

For the molecule `O=C(NC1CCCCC1)c1ccc(-c2ccc(Cl)cc2)o1`, the Potency is 35.5 µM (active).

Regarding `Cc1cccn2c(=O)c3cc(C(=O)NCCN4CCOCC4)c(=N)n(Cc4cccnc4)c3nc12`, the Potency result is “inactive”.

`CCCN(CCC)C(=O)Cn1c(=O)n(-c2ccc(Cl)cc2)c(=O)c2c3c(sc21)CCCCC3`: the Potency result is “inactive”.

With `CCCC(=O)NC(=S)Nc1ccc(CN2CCOCC2)cc1`, the Potency entry was “inactive”.

For the molecule `O=C1c2ccccc2C(=O)N1CCC(O)C[N+](=O)[O-]` (stereo not given), the Potency was 28.2 µM (active).

Turning to `Cc1cccc(NC(=O)CN2CCCN(S(=O)(=O)c3ccc(Br)s3)CC2)c1`, the Potency was 25.1 µM (active).

With `Cc1cccc(N2C(=O)CC(SC(N)=Nc3ccccc3)C2=O)c1` (stereo not given), the Potency entry was “inactive”.

For `O=C(CSc1nc2ccc(Nc3nc(N4CCOCC4)nc(N4CCOCC4)n3)cc2s1)NCc1ccco1`, the Potency result was “inactive”.

Consider `Fc1ccccc1C(c1nnnn1Cc1ccc2c(c1)OCO2)N1CCN(Cc2ccccc2)CC1` (stereo not given), for which the Potency entry is “inactive”.

Take `CCCn1c2ccccc2c2cnn(CC(=O)NCCCOC(C)C)c(=O)c21`: the Potency result was “inactive”.

`CCOC(=O)c1cc2c(=O)n3ccccc3nc2n(CC2CCCO2)c1=NC(=O)c1ccccc1F` (stereo not given): the Potency entry was “inactive”.

With `COc1cc(NC(=O)c2cc3ccc4cccnc4c3[nH]2)cc(OC)c1OC`, the Potency entry was “inactive”.

As to `O=C(COC(=O)CCC(=O)c1cccs1)NCc1ccco1`, the Potency is 25.1 µM (active).

On to `CCOC(=O)C1Cn2c(nc3c(c2=O)C(C)(CC)Cc2ccccc2-3)S1` (stereo not given), for which the Potency result was “inactive”.

In the case of `COc1ccc(-c2cn3c(C)c(C(=O)Nc4cc(C)cc(C)c4)sc3n2)cc1`, the Potency entry is “inactive”.

On to `COc1ccc(/C=C/C(=O)c2cc(Br)ccc(=O)c2O)cc1`, for which the Potency is 15.8 µM (active).

As for `COc1ccc(N2C(=O)C3C(C2=O)C(C(=O)c2ccccc2)N2CCCC32)cc1` (stereo not given), the Potency was 22.4 µM (active).

Take `CCOC(=O)C(=Cc1ccccc1OC)C(=O)OCC`: the Potency was 28.2 µM (active).

Turning to `Cc1nc(SCC(=O)Nc2ccc(C(=O)O)cc2)n[nH]1`, the Potency entry is “inactive”.

Turning to `Cc1ccc(C)c(N2CCN(C(=O)Cc3c(C(=O)O)c(C)cn3C)CC2)c1`, the Potency result is “inactive”.

As to `Oc1c(C=Nc2cccc3nsnc23)ccc2ccccc12`, the Potency is 7.94 µM (active).

On to `Cc1cccc(NC(=O)c2ccc(COc3ccccc3[N+](=O)[O-])o2)n1`, for which the Potency result is “inactive”.

For `O=C(CSc1nc(=O)[nH]c2c1CCCC2)Nc1cc(C(F)(F)F)ccc1Cl`, the Potency result is “inactive”.

Take `O=C(CSc1ccsc1[N+](=O)[O-])N1CCCCC1`: the Potency was 31.6 µM (active).

With `COc1ccc(-n2c(SCC(=O)NCc3ccco3)nnc2-c2c[nH]c3ccccc23)cc1`, the Potency entry was “inactive”.

For the molecule `CCOC(=O)c1cccc(NS(=O)(=O)c2cn(C)c(C)n2)c1`, the Potency entry is “inactive”.

Turning to `CSc1nc(-c2ccccc2Cl)nc2c1Cc1c(CO)cnc(C)c1O2`, the Potency result is “inactive”.

Regarding `Cc1cccc(NC(=O)Cn2cc(S(=O)(=O)Cc3ccccc3Cl)c3ccccc32)c1`, the Potency result is “inactive”.

Consider `CCN(CC)S(=O)(=O)c1ccc2c(c1)nc(CN(C)C(=O)Nc1ccc(Cl)cc1)n2C`, for which the Potency result is “inactive”.

For `CCCNC(=O)c1ccc2c(c1)ncn2-c1ccc(C)cc1C`, the Potency result is “inactive”.

Take `COc1ccc(C(=O)OCC(=O)N2CC(=O)Nc3ccccc32)cc1Br`: the Potency result is “inactive”.

Take `CN(C)N=Nc1ccc2nc[nH]c2c1`: the Potency is 39.8 µM (active).

`Cc1ccc(S(=O)(=O)N(CC(=O)Nc2ccc(Cl)cc2Cl)c2ccccc2C)cc1`: the Potency entry is “inactive”.

In the case of `CCC(=O)N1CCc2cc(Br)cc(S(=O)(=O)NCc3ccc(Cl)cc3)c21`, the Potency entry is “inactive”.

Regarding `Cc1cccc(C(=O)NC(=S)N(C)C2CCCCC2)c1`, the Potency result is “inactive”.

For `COc1ccccc1CNc1nccn(-c2ccc(F)cc2)c1=O`, the Potency result is “inactive”.

As for `CCOC(=O)C(C(=O)OCC)C(C#N)c1ccccc1` (stereo not given), the Potency result is “inactive”.

For the molecule `COc1ccc(Cl)cc1N(C)C(=O)c1cc2c(=O)oc3ccc(C)cc3c2s1`, the Potency result was “inactive”.

As to `COc1ccc(-c2cc(-c3nc(-c4cc(OC)c(OC)c(OC)c4)no3)[nH]n2)c(OC)c1`, the Potency entry is “inactive”.

For `COc1cccc(C2Nc3cccc4cccc(c34)N2)c1`, the Potency is 20 µM (active).

As to `CC(=O)Nc1ccc(S(=O)(=O)N2CCn3cccc3C2C)cc1` (stereo not given), the Potency is 44.7 µM (active).

`Cc1ccc(CC2CC(=O)N(c3cc(C)ccc3C)C2=O)cc1` (stereo not given): the Potency entry is “inactive”.

On to `Cc1ccc(NC(=O)C(=O)NCC(c2cccnc2)N2CCOCC2)cc1` (stereo not given), for which the Potency entry was “inactive”.

For `Brc1cc(/C=N/n2cnnc2)oc1Br`, the Potency result was “inactive”.

For `Cc1cc(C)nc(N(C#N)CC(=O)Nc2ccccc2)n1`, the Potency entry is “inactive”.

In the case of `NC(=O)C1=C[C@H](c2csc3ccccc23)C[C@H](OCc2ccc(CO)cc2)O1`, the Potency entry is “inactive”.

In the case of `COc1ccc(-c2cn3c(n2)sc2cc(C(=O)Nc4ccccc4F)ccc23)cc1`, the Potency entry is “inactive”.

Take `Cc1cc(C)cc(C(=O)NC2C(=O)N3C(C(=O)O)=C(CSc4nnc(C)s4)CSC23)c1` (stereo not given): the Potency was 5.01 µM (active).

For the molecule `Cc1ccc(S(=O)(=O)c2nc(-c3ccco3)oc2SCC(=O)Nc2ccc(F)cc2)cc1`, the Potency entry was “inactive”.

As to `COc1cc(CN(CC2CCCO2)C(=O)c2ccccc2F)cc(OC)c1OC` (stereo not given), the Potency result is “inactive”.

Turning to `COC(c1ccccc1)c1nnc(CCC(=O)N2CCN(CCOc3ccccc3)CC2)o1` (stereo not given), the Potency result is “inactive”.

`CCOC(=O)c1sc(NC(=O)/C=C/c2ccc(C(C)C)cc2)c(C(=O)OCC)c1C`: the Potency entry is “inactive”.

For `Cc1ccc(SCC(=O)NC(=O)NCc2ccco2)c(C)c1`, the Potency result is “inactive”.

Regarding `COc1ccc(NC(=O)c2cc3cc(C)ccc3n2C)cc1`, the Potency result is “inactive”.

Consider `COc1ccc(OC)c(-c2nc(C(N)=O)c3c(n2)n(-c2ccc4c(c2)OCO4)c(=O)n3C)c1`, for which the Potency entry was “inactive”.

In the case of `CCc1nc2nc(C)cc(Nc3ccc(F)c(Cl)c3)n2n1`, the Potency entry was “inactive”.

As for `NS(=O)(=O)c1ccc(NC(=S)NC(=O)c2cccnc2)cc1`, the Potency was 22.4 µM (active).

With `COC(=O)c1scc(-c2ccc(C)cc2)c1S(=O)(=O)Nc1cc(Cl)c(OC)cc1OC`, the Potency result was “inactive”.

With `COc1cccc(N2CC(NS(=O)(=O)c3ccc(Cl)cc3)CC2=O)c1` (stereo not given), the Potency entry was “inactive”.

For `COC(=O)c1cc(NC(=O)c2cnc(SC)nc2-c2ccccc2)cc(C(=O)OC)c1`, the Potency result is “inactive”.

Take `O=C(Cn1ncc2c3ccccc3n(Cc3ccccc3)c2c1=O)NCc1ccccn1`: the Potency result is “inactive”.

As to `COc1ccc(C(=O)N2CCC(c3nc4ccccc4o3)CC2)cc1`, the Potency entry was “inactive”.

For `CC(=O)N1CC(C)c2scc(C)[n+]2-c2ccccc21` (stereo not given), the Potency was 1.58 µM (active).

On to `COc1ccc(-c2nc3sc(CCNS(=O)(=O)c4ccc(F)c(C)c4)c(C)n3n2)cc1`, for which the Potency entry was “inactive”.

With `CCC(=O)CC(c1ccc([N+](=O)[O-])cc1)c1c(O)c2ccccc2oc1=O` (stereo not given), the Potency result is “inactive”.

Turning to `CCCC(NC(=O)c1ccco1)c1nc2ccccc2[nH]1` (stereo not given), the Potency result is “inactive”.

In the case of `CCOC(=O)Nc1sc(C(=O)N(C)C)c(C)c1C(=O)OCC`, the Potency entry is “inactive”.

Turning to `CC(=O)c1nn(-c2ccc(OC(F)(F)F)cc2)nc1Nc1ccccc1`, the Potency result is “inactive”.

On to `Cc1cc(C)cc(NC(=S)NCCCN2CCOCC2)c1`, for which the Potency result is “inactive”.

As to `CCOC(=O)C1(CCc2ccccc2)CCN(Cc2ccco2)CC1`, the Potency result is “inactive”.

Regarding `CCCCNc1ccc(-c2nc(-c3ccncc3)no2)cc1[N+](=O)[O-]`, the Potency entry was “inactive”.

`Cc1ccc(CNC(=O)C(=O)c2cn(CC(=O)N3CCOCC3)c3ccccc23)cc1`: the Potency entry was “inactive”.

Consider `Cn1nnnc1SCCCNCc1cccc(OCc2ccc(Cl)cc2)c1`, for which the Potency entry is “inactive”.

Regarding `C=CCc1c(C)nc2cc(-c3ccccc3)[nH]n2c1=O`, the Potency entry is “inactive”.

`COC(=O)c1ccc(NC(=O)CCc2c(C)nc3c(c(C)nn3-c3ccc(C)cc3)c2C)cc1`: the Potency entry was “inactive”.

Regarding `CCOC(=O)c1ccccc1NC(=O)CC1Nc2ccccc2NC1=O` (stereo not given), the Potency is 39.8 µM (active).

In the case of `CCOc1ccc(CN(CCCl)CCCl)cc1C(=O)OC`, the Potency is 14.1 µM (active).

In the case of `COc1ccc(C(CCN(Cc2ccc(OC)c(OC)c2)C(=O)CCl)c2ccccc2)cc1` (stereo not given), the Potency was 8.91 µM (active).

Regarding `Cc1ccc(CN2CCNC(=O)C2CC(=O)NCc2csc(C(C)C)n2)cc1` (stereo not given), the Potency entry is “inactive”.

On to `CC(=O)Nc1c(C)nn(-c2ccccc2)c1N1CCC(C(=O)Nc2cc(Cl)ccc2C)CC1`, for which the Potency entry is “inactive”.

With `CCOC(=O)C1CCCN(C(=O)c2cccc(S(=O)(=O)N3CCOCC3)c2)C1` (stereo not given), the Potency result is “inactive”.
